Measurements: PubChem BioAssay (Tox21)
Values joined by “and” are separate entries in the source; they are usually repeats but may differ in a detail not shown here. Identical values can stand only once. Inconclusive results are not listed. Entries that show only a call come without a potency. Active and inactive are the calls of the source. Calls follow the shape of the dose curve; as a rule, active = well fitted cell-killing curve with a large enough effect in the repeat runs; inconclusive = weak or mixed curves, or effect the other way; inactive = no such curve, though single readings can be large or run the other way.

Test: qHTS assay to identify small molecule agonists of the vitamin D receptor (VDR) signaling pathway - cell viability counter screen (AID 743224); also: nearly all actives have a fitted effect of over 50% in size
Details: VDR-bla HEK293T viability, CellTiter-Glo luminescence, 16 h; series mostly up to 62.6 µM; activity change, negative = cytotoxicity: at the top concentration
Source text: U.S. Tox21 Program National Center for Advancing Translational Sciences [NCATS] NIH Chemical Genomics Center [NCGC] U.S. Environmental Protection Agency [EPA] National Institutes of Environmental Health Sciences [NIEHS] National Toxicology Program [NTP] U.S. Food and Drug Administration [FDA] Tox21 Assay Overview: The vitamin D receptor (VDR), a member of nuclear hormone receptor superfamily, plays a critical role in calcium homeostasis and bone metabolism. It is also involved in cell differentiation and growth, and thrombogenicity. […] The cytotoxicity of the Tox21 compound library against the VDR-bla cell line was tested in parallel by measuring the cell viability using CellTiter-Glo assay (Promega, Madison, WI) in the same wells.
Tox21 Assay Protocol Summary: VDR-bla cells were dispensed at 2,000 cells/6 uL/well into black wall/clear-bottom 1536-well plates using a Multidrop Combi (Thermo Fisher Scientific, Waltham, MA) dispenser. After the assay plates were incubated at a 37C and 5% CO2 for 4 h, 23 nL of compounds dissolved in DMSO, positive controls or DMSO only was transferred to the assay plate by a Pintool station (Kalypsys, San Diego, CA). The plates were incubated at 37C and 5% CO2 for 16 h. After 1 uL of LiveBLAzerTM B/G FRET substrate was added using a Bioraptr Flying Reagent Dispenser (FRD) workstation (Beckman Coulter, Indianapolis, IN, USA), the plates were incubated at room temperature for 2 h, and fluorescence intensity was measured by an Envision plate reader (PerkinElmer, Shelton, CT). For cell viability readout that measures cytotoxicity, 3 ul/well of CellTiter-Glo reagent was added into the assay plates using a FRD. After 30 min incubation at room temperature, the luminescence intensity in the plates was measured using a ViewLux (PerkinElmer) plate reader.
Potency is read from the fitted curve at half-maximal effect.

Structure (SMILES)	Potency	activity change, negative = cytotoxicity
Cc1cc(C)nc(NS(=O)(=O)c2ccc(N)cc2)n1	inactive	
O=C1NS(=O)(=O)c2ccccc21	inactive	
COc1ccc(CN(CCN(C)C)c2ccccn2)cc1	inactive	
CC(C)C(=O)Nc1ccc([N+](=O)[O-])c(C(F)(F)F)c1	inactive	
CC(=O)C(=O)O	inactive	
C[C@](N)(Cc1ccc(O)c(O)c1)C(=O)O	inactive	
CC1(C)O[C@@H]2C[C@H]3[C@@H]4CCC5=CC(=O)C=C[C@]5(C)[C@@]4(F)[C@@H](O)C[C@]3(C)[C@]2(C(=O)CO)O1	inactive	
NS(=O)(=O)c1cc2c(cc1Cl)NCNS2(=O)=O	inactive	
O=c1[nH]cnc2c1ncn2[C@H]1CC[C@@H](CO)O1	inactive	
CCCc1cc(=O)[nH]c(=S)[nH]1	inactive	
CCN(Cc1c(F)cccc1Cl)c1c([N+](=O)[O-])cc(C(F)(F)F)cc1[N+](=O)[O-]		-22.3% (inactive)
CCCCCCCCCCCC[N+](C)(C)Cc1ccccc1	27 µM (active) and 29.9 µM (active) and 13.3 µM (active)	
CN(C)CCOC(C)(c1ccccc1)c1ccccn1 (stereo not given)	inactive	
Nc1ccc(S(N)(=O)=O)cc1		-0.508% [at 81.1 µM] (inactive)
COc1ccc(C(Cl)=C(c2ccc(OC)cc2)c2ccc(OC)cc2)cc1	inactive	
COc1ccc(OC(F)(F)F)cc1CN[C@H]1CCCN[C@H]1c1ccccc1	54.9 µM (active)	
Nc1c(N=Nc2ccc(-c3ccc(N=Nc4cc(S(=O)(=O)O)c5ccccc5c4N)cc3)cc2)cc(S(=O)(=O)O)c2ccccc12		17.7% (inactive)
CC(C)NCC(O)c1ccc(O)c(O)c1 (stereo not given)	inactive	
Cc1cc(=O)oc2cc(O)ccc12	inactive	
NC(CO)(CO)CO	inactive	

Structure (SMILES)	Potency	activity change, negative = cytotoxicity
CN(C)C(=S)SC(=S)N(C)C	1.26 µM (active) and 692 nM (active) and 1.06 µM (active)	
NC(=O)c1cccnc1	inactive	
CCCCCCCCCCCCCCCC[N+](C)(C)Cc1ccccc1	31.9 µM (active) and 8.86 µM (active) and 26.6 µM (active)	
CCc1nc(N)nc(N)c1-c1ccc(Cl)cc1	17.4 µM (active)	
CC1(C)S[C@@H]2[C@H](NC(=O)[C@H](N)c3ccccc3)C(=O)N2[C@H]1C(=O)O	inactive	
CNNCc1ccc(C(=O)NC(C)C)cc1	inactive	
Cc1ncc([N+](=O)[O-])n1CCO	inactive	
CS(=O)(=O)OCCCCOS(C)(=O)=O	inactive	
CC(C)c1c(C(=O)Nc2ccccc2)c(-c2ccccc2)c(-c2ccc(F)cc2)n1CC[C@@H](O)C[C@@H](O)CC(=O)O	inactive	
O=C1O[C@H]([C@@H](O)CO)C(O)=C1O	inactive	
CN[C@H]1CC[C@@H](c2ccc(Cl)c(Cl)c2)c2ccccc21	13.3 µM (active)	
Cc1ncc([N+](=O)[O-])n1C	inactive	
O=c1[nH]cc(F)c(=O)[nH]1	inactive	
O=C1OC2(c3ccccc31)c1cc(Br)c(O)c(Br)c1Oc1c2cc(Br)c(O)c1Br	inactive	
OC[C@H]1O[C@H](O[C@]2(CCl)O[C@H](CCl)[C@@H](O)[C@@H]2O)[C@H](O)[C@@H](O)[C@H]1Cl	inactive	
O=C(O)CC(O)C(=O)O (stereo not given)	inactive	
Nc1ccc2c(c1)CN1C(=O)c3ccccc3C1=N2		-9.77% [at 29.1 µM] (inactive)
CCCCNC(=O)NS(=O)(=O)c1ccc(C)cc1	inactive	
Cc1c(C(=O)O)c(O)cc2c1C(=O)c1c(O)c([C@@H]3O[C@H](CO)[C@@H](O)[C@H](O)[C@H]3O)c(O)c(O)c1C2=O	inactive	
O=S1(=O)OC(c2ccc(O)cc2)(c2ccc(O)cc2)c2ccccc21	inactive	
